{
  "source": "PubChem BioAssay AID493167",
  "about": "(Broad Institute, 2011)",
  "note": "Activity calls are given as the source filed them.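 The calls were made as follows: active = signal falls and fitted half-maximal concentration is at most ten times the sample's top valid dose; inconclusive = flat fit with 30 to 70% inhibition, or poor fit; inactive = change in the rising direction, plus the rest.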",
  "data": [
    {"tested_on": "LuxS (S-ribosylhomocysteine lyase), bacterial", "assay": "S-ribosylhomocysteine lyase activity inhibition – biochemical, dry powder, set 3, absorbance, dose response (AID 493167)", "settings": "purified Co-LuxS, SRH turnover, DTNB absorbance 412 nm; series mostly up to 35 µM", "values": [
      {"compound": "O=S(=O)(Nc1cccnc1)c1ccc(Oc2ccccc2)cc1", "outcome": "inactive"},
      {"compound": "Cc1noc(C)c1S(=O)(=O)Nc1ccc2c(c1)C(=O)N([C@@H](C)CO)C[C@@H](C)[C@@H](CN(C)Cc1ccc(Oc3ccccc3)cc1)O2", "outcome": "inactive"},
      {"compound": "O=S(=O)(Nc1ccccn1)c1ccccc1", "outcome": "inactive"},
      {"compound": "C[C@@H]1CN([C@H](C)CO)C(=O)c2ccccc2-c2ccccc2CO[C@@H]1CN(C)Cc1ccc(Oc2ccccc2)cc1", "outcome": "inactive"}
    ]}
  ]
}
